# Laboratory results from PubChem BioAssay (Tox21).
# Active and inactive are the calls of the source. Entries that show only a call come without a potency. Calls come from the whole dose curve; as a rule, active = well fitted inhibition curve with a large enough effect in the repeat runs (not every such curve was filed as active); inconclusive = weak or mixed curves; inactive = flat fitted curve, though single readings scatter.
# Biological target: Thyrotropin-releasing hormone receptor (Homo sapiens) (UniProt P34981)
# Sequence (P34981 whole entry, looked up): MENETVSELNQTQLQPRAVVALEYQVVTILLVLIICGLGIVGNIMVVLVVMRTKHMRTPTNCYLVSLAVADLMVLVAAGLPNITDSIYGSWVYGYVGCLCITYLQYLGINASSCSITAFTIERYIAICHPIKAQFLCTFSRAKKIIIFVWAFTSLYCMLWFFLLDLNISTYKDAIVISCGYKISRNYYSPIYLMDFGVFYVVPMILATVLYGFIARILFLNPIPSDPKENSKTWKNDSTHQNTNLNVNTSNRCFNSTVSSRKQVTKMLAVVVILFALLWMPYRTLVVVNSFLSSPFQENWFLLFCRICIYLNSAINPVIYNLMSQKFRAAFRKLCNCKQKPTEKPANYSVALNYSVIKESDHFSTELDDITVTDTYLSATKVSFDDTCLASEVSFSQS
# Assay: qHTS assay to identify small molecule antagonists of the thyrotropin-releasing hormone receptor (TRHR) signaling pathway (AID 1346877)
# Settings: TRHR-HEK293, TRH-induced calcium fluorescence, antagonist mode; series mostly up to 51.3 µM
# Excerpt: National Center for Advancing Translational Sciences [NCATS]
# NIH Chemical Genomics Center [NCGC]
# U.S. Environmental Protection Agency [EPA]
# National Institutes of Environmental Health Sciences [NIEHS]
# National Toxicology Program [NTP]
# U.S. Food and Drug Administration [FDA]
# Thyrotropin-releasing hormone (TRH) receptor (TRHR) is a G-protein-coupled receptor which binds the tripeptide thyrotropin releasing hormone. TRHR is found in the brain and, when bound by TRH, acts (through phospholipase C) to increase intracellular inositol trisphosphate. It plays a crucial role in the anterior pituitary where it controls the synthesis and secretion of thyroid stimulating hormone and prolactin. The TRHR-Hek293 assay is a cell-based assay, and it has the potential to screen G protein-coupled receptors. A compound/drug can either activate (agonist) or suppress (antagonist) GPCRs that can be monitored by levels of intracellular calcium. In this assay, the Tox21 10K compound library was screened to identify potential TRHR antagonists.
# Tox21 Assay Protocol Summary:
# The TRHR-Hek293 cells were dispensed at 1500cells/4uL/well in 1536-well black-clear bottom plates using a Multidrop dispenser. After the assay plates were incubated at a 37 C/5% CO2 incubator for 18 hours, 4 uL of Dye-Loading Solution was added to each well. The plates were incubated at 37 C for 2 hours. For agonist mode, 23 nL of compounds dissolved in DMSO, positive controls or DMSO only was transferred to the assay plate by a pin tool. The fluorescence intensity in the plates was measured using FDSS 7000EX kinetic plate reader for 3 min at 1 sec intervals. For antagonist mode, 23 nL of compounds dissolved in DMSO, positive controls or DMSO only was transferred to the assay plate by a pin tool. After 5 min incubation at room temperature, 1 uL of TRH was added on the top of the cell/compound mixtures to achieve a final agonist concentration of 1 nM. The fluorescence intensity in the plates was measured using FDSS 7000EX kinetic plate reader for 3 min at 1 sec intervals. Each test compound was measured at 15 concentrations and in triplicates.
row,Structure (SMILES),Potency
1,Cc1ccc(OP(=O)(Oc2ccc(C)cc2)Oc2ccc(C)cc2)cc1,inactive
2,CCCCN(CCCC)N=O,inactive
3,CCCCCCCCCCCOC(=O)c1ccccc1C(=O)OCCCCCCCCCCC,inactive
4,Cc1cc(Cl)ccc1OCCCC(=O)O,inactive
5,Nn1cnnc1,inactive
6,O=[N+]([O-])c1ccc(O)c([N+](=O)[O-])c1,inactive
7,Oc1ccc(-c2ccccc2)cc1,inactive
8,C1=Cc2cccc3cccc1c23,inactive
9,Nc1cccnc1,inactive
10,O=c1oc2ccccc2c(O)c1C(CC(O)c1ccc(-c2ccc(Br)cc2)cc1)c1ccccc1 (stereo not given),inactive
11,CC(C)NC(C)C,inactive
12,C=C(C)C(=O)OCC1CO1 (stereo not given),inactive
13,Cc1ccc2c(c1N)C(=O)c1ccccc1C2=O,inactive
14,c1ccc(-c2cccc(-c3ccccc3)c2)cc1,inactive
15,O=C(Nc1ccc(Br)cc1)c1cc(Br)cc(Br)c1O,inactive
16,S=C1NCCN1,inactive
17,COP(=S)(OC)Oc1cc(Cl)c(Cl)cc1Cl,inactive
18,CCOc1cc(Oc2ccc(C(F)(F)F)cc2Cl)ccc1[N+](=O)[O-],inactive
19,CC1(C)C(C=C(Cl)Cl)C1C(=O)OC(C#N)c1cccc(Oc2ccccc2)c1 (stereo not given),inactive
20,CCC(C)(C)c1ccc(O)cc1,inactive

row,Structure (SMILES),Potency
1,O=P(O)(O)CCCl,inactive
2,CCOCN(C(=O)CCl)c1c(C)cccc1CC,inactive
3,Cc1cc(C)cc(C)c1,inactive
4,COP(=O)(OC)OC,inactive
5,CCC(CC)Nc1c([N+](=O)[O-])cc(C)c(C)c1[N+](=O)[O-],inactive
6,O=C1C=CC(=O)C=C1,inactive
7,CCN(CC)C(=O)SCc1ccc(Cl)cc1,inactive
8,Cc1ccccc1[N+](=O)[O-],inactive
9,C#CCOS(=O)OC1CCCCC1Oc1ccc(C(C)(C)C)cc1 (stereo not given),inactive
10,CCN(CC)C(=O)/C(Cl)=C(\C)OP(=O)(OC)OC,inactive
11,O=[N+]([O-])c1c(Cl)c(Cl)c(Cl)c(Cl)c1Cl,inactive
12,CC(C)N(C(=O)SCC(Cl)=C(Cl)Cl)C(C)C,inactive
13,c1ccc(P(c2ccccc2)c2ccccc2)cc1,inactive
14,C=CCN(CC=C)C(=O)C(Cl)Cl,inactive
15,NNC(=S)NN,inactive
16,Oc1cc(Cl)c(Cl)cc1Cl,inactive
17,CCc1cccc(CC)c1N(COC)C(=O)CCl,inactive
18,Nc1c(Cl)cc([N+](=O)[O-])cc1Cl,inactive
19,O=Cc1ccco1,inactive
20,CCC(C)(c1ccc(O)cc1)c1ccc(O)cc1,inactive
